Assay [1] in a line: Primary qHTS for inhibitors of nuclear receptor binding SET domain protein 2 (NSD2) in an RCH-ACV wild type WT cells (2C) (AID 1645877). For activity change, negative = cell killing: % is set by controls: 0 for no effect and ±100 for the full control effect. Note: nearly all actives have a fitted effect of over 70% in size. Note: potency is the fitted concentration of half-maximal effect. On the technique in general: qHTS replaces the single test concentration by a dilution series.
For assay [2], the target named is Glutathione peroxidase 1 (Homo sapiens) (UniProt P07203). The experiment in a line: Primary qHTS Assay for Inhibitors of Recombinant Selenoprotein Glutathione Peroxidase 1 (GPX1) (AID 1845191). For activity, negative = inhibition: % is set by controls: 0 for no effect and ±100 for the full control effect. Note: nearly all actives have a fitted effect of over 65% in size. The procedure, abridged: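 GR-coupled assay: compounds preincubated 30 min at room temperature with GPX1, then reaction started with CHP; final 10 nM GPX1, 1 mM GSH, 0.5 mM CHP, 0.5 mM NADPH, 100 nM GR, 0.01% BSA, pH 7.5 Tris buffer. NADPH fluorescence (340/450 nm) read at 0 and 15 min.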
Glutathione peroxidase 1 (Homo sapiens), sequence (P07203 whole entry, looked up): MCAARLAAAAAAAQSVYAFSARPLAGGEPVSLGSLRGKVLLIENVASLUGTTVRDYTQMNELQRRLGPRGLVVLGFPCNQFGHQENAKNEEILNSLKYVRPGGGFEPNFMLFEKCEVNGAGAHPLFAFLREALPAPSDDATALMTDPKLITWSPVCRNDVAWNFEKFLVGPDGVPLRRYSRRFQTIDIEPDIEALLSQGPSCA

The target of assay [3] is Phospholipid hydroperoxide glutathione peroxidase GPX4 (Homo sapiens) (UniProt P36969). The experiment in a line: Primary qHTS Assay for Inhibitors of Recombinant Selenoprotein Glutathione Peroxidase 4 (GPX4) (AID 1845192). For activity change, negative = inhibition: series mostly up to about 50 µM; % is set by controls: 0 for no effect and ±100 for the full control effect. Note: nearly all actives have a fitted effect of over 65% in size. The procedure, abridged:
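GR-coupled assay: recombinant GPX4 preincubated 30 min with compound at room temperature; final 200 nM GPX4, 1 mM GSH, 0.5 mM cumene hydroperoxide, 0.5 mM NADPH, 100 nM GR, 0.01% BSA, pH 7.5 Tris. NADPH fluorescence (340/450 nm) read at 0 and 15 min.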

In assay [4] the target is Luciferin 4-monooxygenase (Photinus pyralis) (UniProt P08659). Put plainly: Primary firefly luciferase (FLuc) qHTS assay for identification of artifact compounds. (AID 1845220).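 For activity change, negative = inhibition: series mostly up to about 54 µM; plate controls were DMSO vehicle for no effect and no enzyme for full effect.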 Note: nearly all actives have a fitted effect of over 60% in size. The procedure, abridged: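 Titrated compounds were incubated 15 min at RT, protected from light, with luciferin and ATP at 10 uM; reaction started with 10 nM FLuc, luminescence imaged at 5 min, and concentration-response fitted by Hill equation.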

Assay [5] is described as follows: Primary fluorescence-based thiol-reactive (MSTI) qHTS assay for identification of artifact compounds. (AID 1845221).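 For activity change, negative = thiol reactive: series mostly up to about 54 µM; thiol-reactive compounds lower the probe fluorescence signal.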 Note: nearly all actives have a fitted effect of over 65% in size. Note: potency is the fitted concentration of half-maximal effect. Summed up: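 One-hour, room-temperature, dark incubation of compound with 4 uM MSTI in PBS (pH 7.4, 2% DMSO) precedes a fluorescence read at 525 nm excitation, 598 nm emission; Hill-equation fitting yields concentration-response values.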
Assay [6] relates to Nanoluciferase (engineered Oplophorus gracilirostris luciferase). Put plainly: Primary Nanoluciferase (NLuc) qHTS assay for identification of artifact compounds. (AID 1845222).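 Note: NLuc secreted into diluted conditioned medium of S16 cells; series mostly up to about 54 µM; 0% = DMSO and -100% = no enzyme.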 The procedure, abridged: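 qHTS format, against NLuc in S16 cell-conditioned medium. Nano-Glo substrate 1:100 was added after 15 min at room temperature. Luminescence was taken after a further 5 min.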

The nature of assay [7]: Primary redox qHTS assay for identification of artifact compounds. (AID 1845223).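 Note: 0% = DMSO and 100% = reference compound.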 The procedure, abridged: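 Amplex Red (25 uM) and HRP (250 mU/mL) in HBSS, with compounds for 15 min, then 250 uM DTT for 30 min, room temperature, dark. Fluorescence 525/598 nm read; normalized to DMSO and 10 uM DA3003; Hill fit.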

Structures are written as SMILES. Values without a mark were called inactive. Records with an inconclusive call do not appear. Activity calls are given as the source filed them. Calls come from the whole dose curve; as a rule, active = well fitted curve in the direction sought with a large enough effect; inconclusive = small, poorly fitted or top-dose-only effect, or another doubt; inactive = no such curve, though single readings can be large; an effect the other way counts as inactive or inconclusive.

Phospholipid hydroperoxide glutathione peroxidase GPX4 (Homo sapiens), sequence (P36969 whole entry, looked up): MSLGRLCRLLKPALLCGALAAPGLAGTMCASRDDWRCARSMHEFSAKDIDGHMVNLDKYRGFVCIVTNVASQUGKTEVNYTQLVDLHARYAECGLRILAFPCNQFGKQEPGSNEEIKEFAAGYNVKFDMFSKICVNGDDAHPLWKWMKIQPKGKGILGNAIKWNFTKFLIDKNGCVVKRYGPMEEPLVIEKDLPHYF

Take `O=C(O)/C=C/c1cc2c(cc1O[C@@H]1O[C@H](CO)[C@@H](O)[C@H](O)[C@H]1O)OCO2`: the Potency entry in assay [1], in assay [2], in assay [3], in assay [4], in assay [5] and in assay [6] was “inactive” in each case. The Potency entry in assay [7] was “inactive”.

With `CC(C)NCC(C(=O)N1CCN(c2ncnc3c2C(C)CC3O)CC1)c1ccc(Cl)cc1` (stereo unspecified), the Potency in assay [1] was 2.3 µM (active). Besides, the Potency result in assay [2], in assay [3], in assay [4], in assay [5], in assay [6] and in assay [7] was “inactive” each time.

On to `C=C(C)C1CCC2(C(=O)O)CCC3(C(=O)O)C(CCC4C5(C)CCC(O)C(C)(C(=O)O)C5CCC43C)C12` (stereo unspecified), for which the Potency result in assay [1], in assay [2], in assay [3], in assay [4], in assay [5] and in assay [6] was “inactive” each time. Moreover, the Potency result in assay [7] was “inactive”.

For `OCCc1ccc(O[C@@H]2O[C@H](CO)[C@@H](O)[C@H](O)[C@H]2O)cc1`, the Potency entry in assay [1], in assay [2], in assay [3], in assay [4], in assay [5] and in assay [6] was “inactive” each time. For the same molecule, in assay [7], the Potency entry is “inactive”.

For `C[C@@H]1O[C@@H](O[C@@H]2[C@@H](O)[C@@H](O[C@]3(CO)O[C@H](CO)[C@@H](O)[C@@H]3OC(=O)/C=C/c3ccc(O)cc3)O[C@H](CO)[C@H]2OC(=O)/C=C/c2ccc(O)cc2)[C@H](O)[C@H](O)[C@H]1O[C@@H]1O[C@@H](C)[C@H](O[C@@H]2OC[C@](O)(CO)[C@H]2O)[C@@H](O)[C@H]1O`, the activity change, negative = cell killing in assay [1] is 1.71% [at 9.23 µM]. Further, the Potency entry in assay [2] and in assay [3] was “inactive” each time. For the same molecule, in assay [4], the activity change, negative = inhibition was -0.433% [at 11.6 µM]. For the same molecule, the activity change, negative = thiol reactive in assay [5] is 79.7% [at 11.5 µM]. Further, the activity, negative = inhibition in assay [6] is 0% [at 11.6 µM]. Further, the redox activity (% of DA3003) in assay [7] is 17.5% [at 11.5 µM].

`CS(=O)(=O)N1CCC(NC(=O)c2[nH]ncc2NC(=O)c2c(Cl)cccc2Cl)CC1`: in assay [1], the Potency is 0.332 µM (active). For the same molecule, the Potency result in assay [2], in assay [3], in assay [4], in assay [5], in assay [6] and in assay [7] was “inactive” throughout.

On to `C[C@@H]1O[C@@H](O[C@H]2[C@@H](OC(=O)[C@]34CCC(C)(C)CC3C3=CCC5[C@@]6(C)C[C@H](O)[C@H](O[C@@H]7O[C@H](C(=O)O)[C@@H](O)[C@H](O)[C@H]7O)[C@@](C)(C(=O)O)C6CC[C@@]5(C)[C@]3(C)CC4)OC[C@H](O)[C@@H]2O)[C@H](O)[C@H](O)[C@H]1O[C@@H]1OC[C@@H](O)[C@H](O)[C@H]1O` (stereo partly specified), for which the activity change, negative = cell killing in assay [1] is -16.7% [at 9.23 µM]. Besides, the Potency entry in assay [2] and in assay [3] was “inactive” in each case. Besides, the activity change, negative = inhibition in assay [4] is -6.45% [at 11.6 µM]. Further, the activity change, negative = thiol reactive in assay [5] was 118% [at 11.5 µM]. In assay [6], the activity, negative = inhibition was 0.813% [at 11.6 µM]. For the same molecule, in assay [7], the redox activity (% of DA3003) was 13% [at 11.5 µM].

For `CC1(C)CCC[C@@]2(C)C1[C@H](OC(=O)/C=C/C=C/C(=O)O)C=C1COC(=O)[C@@]12O` (stereo partly specified), the Potency result in assay [1], in assay [2], in assay [3], in assay [4], in assay [5] and in assay [6] was “inactive” in each case. Further, in assay [7], the Potency result was “inactive”.

On to `C[C@@H]1O[C@@H](O[C@H]2[C@H](O[C@H]3CC[C@@]4(C)C(CC[C@]5(C)C4C=C[C@]46OC[C@@]7(CCC(C)(C)C[C@H]74)[C@@H](O)C[C@]65C)[C@]3(C)CO)O[C@H](CO)[C@@H](O)[C@@H]2O[C@@H]2O[C@H](CO)[C@@H](O[C@@H]3O[C@@H](C)[C@H](O)[C@@H](O)[C@H]3O)[C@H](O)[C@H]2O)[C@H](O)[C@H](O)[C@H]1O` (stereo partly specified), for which the Potency in assay [1] is 3.88 µM (active). Also, the Potency entry in assay [2] and in assay [3] was “inactive” each time. For the same molecule, the activity change, negative = inhibition in assay [4] was -4.04% [at 11.6 µM]. Further, the activity change, negative = thiol reactive in assay [5] was 81.1% [at 11.5 µM]. The activity, negative = inhibition in assay [6] was -2% [at 11.6 µM]. Further, the redox activity (% of DA3003) in assay [7] was 9.95% [at 11.5 µM].

On to `CC(=O)c1ccc(O[C@@H]2O[C@H](CO)[C@@H](O)[C@H](O)[C@H]2O)cc1`, for which the Potency result in assay [1], in assay [2], in assay [3], in assay [4], in assay [5] and in assay [6] was “inactive” throughout. In addition, the Potency result in assay [7] is “inactive”.

Consider `C=C1CC[C@@H]2[C@](C)(CO[C@@H]3O[C@H](CO)[C@@H](O)[C@H](O)[C@H]3O)[C@H](O)CC[C@@]2(C)[C@@H]1C/C=C1/C(=O)OC[C@H]1O`, for which the Potency result in assay [1], in assay [2], in assay [3], in assay [4], in assay [6] and in assay [7] was “inactive” each time. Moreover, in assay [5], the Potency was 13 µM (active).

For `CCOCc1cc(OC)c(-c2ccc(C[C@H](NC(=O)c3c(F)cccc3F)C(=O)O)cc2)c(OC)c1`, the Potency result in assay [1], in assay [2], in assay [3], in assay [4], in assay [5] and in assay [6] was “inactive” each time. In addition, the Potency result in assay [7] was “inactive”.

For `C=C1CCC2C(C(C)(C)O)CCC2(C)CC(O)C(=C)CCC1O` (stereo unspecified), in assay [1], the Potency was 10.1 µM (active). Besides, the Potency entry in assay [2], in assay [3], in assay [4], in assay [5], in assay [6] and in assay [7] was “inactive” each time.

`C/C1=C\CCC(C)CCO[C@@H]2O[C@H](CO[C@@H]3OC[C@H](O)[C@H](O)[C@H]3OC1=O)[C@@H](O)[C@H](O)[C@H]2O` (stereo partly specified): the Potency entry in assay [1], in assay [2], in assay [3], in assay [4], in assay [6] and in assay [7] was “inactive” throughout. The Potency in assay [5] was 8.22 µM (active).

Take `CC(=O)O[C@@H]1C[C@@H](OC(C)=O)C(C)(C)/C=C/[C@H](C)[C@H](OC(C)=O)[C@@]2(O)C[C@H](C)[C@H](OC(=O)c3ccccc3)[C@@H]2/C=C/1C`: the Potency result in assay [1], in assay [2], in assay [3], in assay [4], in assay [5] and in assay [6] was “inactive” each time. For the same molecule, the Potency result in assay [7] is “inactive”.

Turning to `C/C=C(/COC(=O)/C(C)=C/C)C(=O)OC(CC)c1ccc(OC)c(OC)c1` (stereo unspecified), the Potency result in assay [1], in assay [2], in assay [3], in assay [4], in assay [5] and in assay [6] was “inactive” throughout. Besides, in assay [7], the Potency result is “inactive”.

For `CC(=O)O[C@@H]1[C@@H](O)[C@H](C)O[C@@H](O[C@H]2[C@@H]3C=CO[C@@H](O[C@@H]4O[C@H](CO)[C@@H](O)[C@H](O)[C@H]4O)[C@@H]3[C@@]3(CO)O[C@@H]23)[C@@H]1OC(=O)/C=C/c1ccccc1`, the Potency entry in assay [1], in assay [2], in assay [3], in assay [4], in assay [5] and in assay [6] was “inactive” throughout. Also, the Potency entry in assay [7] was “inactive”.

On to `C=C(C)C1CC[C@]2(C(=O)O)CC[C@]3(C(=O)O)[C@H](CCC4[C@@]5(C)CC[C@H](O)C(C)(C)C5CC[C@]43C)C12` (stereo partly specified), for which the Potency result in assay [1], in assay [2], in assay [3], in assay [4], in assay [5] and in assay [6] was “inactive” throughout. For the same molecule, in assay [7], the Potency entry was “inactive”.

The values above are taken from PubChem BioAssay (NCATS).
